Source: PubChem BioAssay
ST2 inh: IL1RL1 inhibition. Q01638. AlphaLISA ST2-Fc/biotin-IL-33 interaction, 1 h. inhibition, % for hits at 17 µM. hit rate 2.3% among 78,000; in the data active means inhibition above about 30%
Target sequence (Q01638 whole entry, looked up): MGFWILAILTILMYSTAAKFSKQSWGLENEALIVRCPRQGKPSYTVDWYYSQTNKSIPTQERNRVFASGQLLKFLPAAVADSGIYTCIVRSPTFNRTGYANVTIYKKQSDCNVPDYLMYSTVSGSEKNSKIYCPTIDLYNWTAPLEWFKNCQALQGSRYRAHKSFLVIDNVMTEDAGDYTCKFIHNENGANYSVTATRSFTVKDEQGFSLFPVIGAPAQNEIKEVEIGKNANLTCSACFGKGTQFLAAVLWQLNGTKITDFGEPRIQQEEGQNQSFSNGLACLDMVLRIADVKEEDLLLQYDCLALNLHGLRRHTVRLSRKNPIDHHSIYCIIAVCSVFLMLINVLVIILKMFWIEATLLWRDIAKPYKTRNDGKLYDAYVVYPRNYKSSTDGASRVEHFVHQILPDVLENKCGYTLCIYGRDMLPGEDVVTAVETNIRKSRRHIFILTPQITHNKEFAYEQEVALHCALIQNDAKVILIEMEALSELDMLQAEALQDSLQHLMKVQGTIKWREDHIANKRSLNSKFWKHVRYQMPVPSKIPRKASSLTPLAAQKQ
The depositor's hits bear a star; i = inactive. Many of the other results were omitted from the sample, so hits are more common in it than they were.

SMILES	ST2 inh
Cc1c(-c2ccccc2)sc(N)c1C#N	33.0%*
COc1ccc2c(=O)c(Oc3ccccc3)c(C)oc2c1OC	30.0%*
CC1CCC(N2CCN(c3ccccc3)CC2)C1 (stereo not drawn)	i
O=C1OC(c2cccc([N+](=O)[O-])c2)=N/C1=C\c1ccc(Cl)cc1Cl	i
CC1CCCCN1CC(O)COc1c(F)cc(Br)cc1F (stereo not drawn)	i
CC1CC(=O)C2=C(CCC3(O)C2C(=O)c2cccc(O)c2C3O)C1 (stereo not drawn)	31.0%*
CC(C)Oc1ccc(C(=O)Nc2ccc(Cl)c(N3CCCS3(=O)=O)c2)cc1	i
COc1ccc(NC(=O)C(C)(C)Oc2ccc(Cl)cc2)cc1OC	i
Cc1c(CN2CCC3(CC2)C(=O)NCCN3C)[nH]c2c(C)cccc12	30.0%*
N#CCn1c(-c2ccccc2F)nc2ccccc2c1=O	i
Cc1ccc(CNC(=O)CCS(=O)(=O)c2cccc3nonc23)o1	i
COc1ccccc1-n1cc2c([N+](=O)[O-])cc([N+](=O)[O-])cc2n1	35.0%*
O=C(CSc1nc2c([nH]c3ccccc32)c(=O)n1-c1ccc(F)cc1)N1CCCCC1	i
Cc1c(CN2CCCC(O)(CO)CC2)[nH]c2ccc(F)cc12 (stereo not drawn)	i
COc1cccc2c1NC(c1ccc(Br)cc1)C1CC=CC21 (stereo not drawn)	33.0%*
COc1ccc(N2C(=O)c3ccc(Oc4cccc(N)c4)cc3C2=O)cc1	i
Cc1c(C2c3ccccc3Oc3ccccc32)c(=O)n(-c2ccccc2)n1C	i
O=C1CN(C(=O)c2nn(Cc3ccccc3)c3c2CN(C(=O)CCc2cccs2)CC3)CCN1	i
O=C(NC[C@H]1O[C@@H](CO)[C@@H](O)[C@H]1N1CCCC1)c1ccco1	i
Cc1ccc(-c2noc([C@@H]3C[C@H](NC(=O)Nc4cccc(F)c4)CN3C)n2)cc1	i
COC(=O)CSC1=C(C#N)C(c2ccc(OC)c(OC)c2)CC(=O)N1 (stereo not drawn)	i
O=C(c1ccc(Cl)cc1Cl)n1cnc2ccccc21	i
CC(C)(C)N1CC(CNc2nccc(C3CCCC3)n2)CC1=O (stereo not drawn)	i
Cc1c(NC(=O)c2ccccc2)cccc1[N+](=O)[O-]	i
Cc1cc(NCCO)n2c(nc3ccccc32)c1C#N	i
SMILES	ST2 inh
Cc1nonc1C(=O)N1CCCC(CCc2ccc(F)cc2)C1 (stereo not drawn)	i
Cc1ccc(C2=N/C(=C\c3cccnc3)C(=O)O2)cc1[N+](=O)[O-]	i
Cc1ccc(C)n1-c1ccc(OCC(=O)O)cc1	64.0%*
COc1ccc(C(=O)Nc2cccc(NC(=O)c3ccccc3Cl)c2)cc1[N+](=O)[O-]	i
O=C1OC(c2ccccc2)OC(=O)C1=Cc1ccc(-c2cc(C(=O)O)ccc2Cl)o1 (stereo not drawn)	i
Cc1ccc(N=C2c3cc([N+](=O)[O-])ccc3-c3ncccc32)cc1	i
CCN1CC(CNc2ccc(-c3nc(-c4ccccc4F)no3)cn2)CC1=O (stereo not drawn)	i
CN(C)CCC1CN(c2nc(C(N)=O)cs2)CCO1 (stereo not drawn)	i
N=C1S/C(=C\c2ccc(N3CCOCC3)cc2)C(=O)N1c1ccc(Br)cc1	32.0%*
Cc1cccc(O)c1N=Cc1cc(Br)cc(Cl)c1O	i
CCOc1ccc(NC(=O)NCCc2nc3cccnc3n2Cc2ccc(C)cc2)cc1	i
COc1ccccc1/C=C1\N=C(c2cc([N+](=O)[O-])cc([N+](=O)[O-])c2)OC1=O	i
O=C(Nc1ccc2oc(-c3ccncc3)nc2c1)c1ccc(-c2ccccc2)o1	41.0%*
Cc1nc(-c2cccc(NS(=O)(=O)c3ccc(Cl)cc3)c2)cs1	i
C#Cc1ccc(-c2c(-c3ccccc3)ncn2CCC(=O)OC)cc1	i
O=[N+]([O-])c1ccc(S(=O)(=O)Nc2ccccc2)cc1	i
CCOC(=O)C(C)(C)Sc1nc2c(c(=O)n1-c1ccc(Br)cc1)SCC2	i
COc1ccccc1OCc1nc(C#N)c(NCc2cccnc2)o1	i
Cc1ncsc1CCCNC(=O)c1cnn2c1CCCC2	i
Cn1c(=O)cc(SCC(=O)Nc2ccc(F)cc2F)c2ccccc21	i
COc1cccc2cc(-c3nc(-c4ccc(Br)cc4)cs3)c(=O)oc12	i
O=C(Cn1cnc2c(cnn2-c2ccccc2)c1=O)N1CCc2ccccc21	i
O=C(NCCN1CCCC1)c1ccc(CS(=O)(=O)c2ccc(Br)cc2)o1	i
CCOC(=O)c1ccc(-c2ccc(/C=C/c3[nH]c(=O)[nH]c(=O)c3[N+](=O)[O-])o2)cc1	i
O=C(c1ccccc1Cl)N1CCN(c2ccc([N+](=O)[O-])cc2)CC1	i
SMILES	ST2 inh
CC(C)(C)n1cnc2cc(NCc3ccncc3)ccc21	i
CCc1ccc(S(=O)(=O)Nc2ccc3oc(C)c(C(=O)OC)c3c2)cc1	i
CSc1cccc(Sc2cc(C(=O)NCc3ccco3)c3ccccc3n2)c1	i
O=C(c1cn(CCN2CCCCC2)nn1)N1CCN(C/C=C/c2ccccc2)CC1	i
CN(Cc1ccccc1)Cc1cn(C[C@H]2O[C@@H](CC(=O)NCc3cccnc3)[C@H](O)[C@@H]2O)nn1	i
O=[N+]([O-])c1cccc(C=Nc2ccc(S(=O)(=O)Nc3ccccn3)cc2)c1	i
O=C1NC(=O)/C(=C\c2cc(Cl)c(OCc3ccc(F)cc3)c(Cl)c2)N1	i
O=C(c1cnn(Cc2ccccc2)c1)N1CCC(O)(c2ccccc2)CC1	i
C=CCN1C(=Nc2cccnc2)SCC1(O)c1ccc(OC)cc1 (stereo not drawn)	61.0%*
CCOC(=O)c1nn(Cc2ccc(OC)cc2)c2c1CN(C(=O)C1CCCO1)CC2 (stereo not drawn)	i
O=C(NC1CCCCCC1)c1ccccc1[N+](=O)[O-]	i
CCOc1ccc(C2=CC(=O)C(CC(=O)O)CC2)cc1 (stereo not drawn)	i
O=C1CC(c2cccs2)CC2=C1C(c1ccccc1F)Nc1ccccc1N2 (stereo not drawn)	i
CNC(=O)C(C)N(C)Cc1nnc(CC2CCNCC2)n1-c1ccccc1 (stereo not drawn)	30.0%*
Cc1cc([N+](=O)[O-])ccc1NC(=O)COc1ccc(C(C)C)cc1	i
Cc1cc(N2CCN(S(=O)(=O)NCc3ccccc3)CC2)n2ncnc2n1	i
O=C(Cc1ccc(Cl)cc1)Nc1ccc(O)cc1C(=O)O	i
Cn1c(=O)[nH]c2nnc(-c3cccs3)nc2c1=O	i
Cc1ccc(S(=O)(=O)N2CCC(n3c(C)nc4cccnc43)CC2)cc1C	i
COc1ccccc1/C=C/C1=NC(=C\c2cccc(Cl)c2Cl)/C(=O)O1	i
Nc1n[nH]c(-c2ccc(Cl)cc2)n1	i
CCOc1ccc(-c2csc(/C(C#N)=C/c3ccc(OC)cc3)n2)cc1	54.0%*
CCOc1cc(/C=C2/C(=O)N(c3ccccc3)N=C2C)ccc1O	i
c1ccc2c(CN3CCOCC3)ccnc2c1	40.0%*
O=C(Nc1ccccc1)N[C@H]1C[C@H]2C(=O)NC[C@@H](CCC(=O)N3CCN(c4ccccn4)CC3)N2C1	i
SMILES	ST2 inh
Cc1ccccc1NC(=O)c1ccc(-c2nnc(-c3ccccc3)o2)cc1	i
Cc1cccc(-c2ccc(C(=O)N3CCCC3)cn2)c1C	i
Cc1ccc2cc(C3(O)CCN(C(=O)COc4cccnc4)CC3)ccc2n1	i
CC1CCCC(C)N1CCCNC(=O)C1c2ccccc2C(=O)N1Cc1ccc2c(c1)OCO2 (stereo not drawn)	i
COc1cc(/C=C2\SC(c3ccccc3)=NC2=O)cc(Br)c1O	40.0%*
NCCc1cccc(-c2cc(NCc3ccccn3)nc3[nH]ccc23)c1	35.0%*
